Test results as given in publication PMC4336329 (PLoS ONE, 2015).
The campaign covered roughly 310,000 compounds. About 2,200 (0.71%) showed an effect of 50% or more. Effects have a minus sign here. For the sample, strong results were picked, then their nearest neighbours and some compounds at random.

Biological target: human ether-à-go-go-related gene (hERG) potassium channel (human, UniProt Q12809)
Experiment: primary screen, population patch clamp on CHO cells stably expressing hERG; higher = less effect of the substance

human ether-à-go-go-related gene (hERG) potassium channel, sequence (Q12809 whole entry, looked up): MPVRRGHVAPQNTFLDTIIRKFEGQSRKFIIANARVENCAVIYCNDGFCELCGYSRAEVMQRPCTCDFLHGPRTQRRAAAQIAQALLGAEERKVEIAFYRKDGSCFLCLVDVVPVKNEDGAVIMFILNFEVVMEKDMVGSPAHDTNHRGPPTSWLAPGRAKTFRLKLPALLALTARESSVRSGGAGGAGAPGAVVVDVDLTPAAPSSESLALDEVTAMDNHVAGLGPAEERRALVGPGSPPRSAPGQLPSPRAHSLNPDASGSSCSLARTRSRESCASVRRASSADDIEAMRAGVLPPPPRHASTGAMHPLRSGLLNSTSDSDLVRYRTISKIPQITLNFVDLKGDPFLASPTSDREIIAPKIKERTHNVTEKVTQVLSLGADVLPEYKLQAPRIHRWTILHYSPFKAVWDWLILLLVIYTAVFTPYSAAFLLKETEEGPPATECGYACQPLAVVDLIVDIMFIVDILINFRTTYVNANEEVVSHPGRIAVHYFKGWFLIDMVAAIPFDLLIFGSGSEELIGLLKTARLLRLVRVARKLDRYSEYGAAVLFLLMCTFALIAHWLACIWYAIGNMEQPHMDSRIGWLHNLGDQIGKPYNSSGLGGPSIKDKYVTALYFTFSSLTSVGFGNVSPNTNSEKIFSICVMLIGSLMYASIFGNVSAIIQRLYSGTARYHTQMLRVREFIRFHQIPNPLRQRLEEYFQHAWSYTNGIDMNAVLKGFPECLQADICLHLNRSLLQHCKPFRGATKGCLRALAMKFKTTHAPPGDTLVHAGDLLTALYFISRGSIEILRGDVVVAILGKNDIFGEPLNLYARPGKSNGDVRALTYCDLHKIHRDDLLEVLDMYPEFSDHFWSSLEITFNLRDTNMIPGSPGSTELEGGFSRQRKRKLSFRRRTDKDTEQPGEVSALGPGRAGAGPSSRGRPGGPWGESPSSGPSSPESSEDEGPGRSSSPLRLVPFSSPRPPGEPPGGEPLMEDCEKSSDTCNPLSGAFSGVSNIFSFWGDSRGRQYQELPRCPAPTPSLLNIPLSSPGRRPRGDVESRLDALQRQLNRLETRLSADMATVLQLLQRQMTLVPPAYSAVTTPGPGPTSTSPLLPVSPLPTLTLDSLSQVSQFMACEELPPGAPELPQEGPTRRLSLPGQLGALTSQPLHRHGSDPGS

| SMILES | hERG current change (%, negative = inhibition) at 1uM |
| --- | --- |
| Cc1ccc2oc(C(=O)NCC3CCOCC3)c(C)c2c1 | 10.3% |
| CCOc1ccc(NC(=O)CN2CCN(CC(=O)Nc3ccc(F)cc3)CC2)cc1 | -87.3% |
| COc1ccc2[nH]c(C(=O)NCCc3ccccc3)cc2c1 | 17.2% |
| CC1CCCC(C)N1C(=O)COC(=O)CCC1CCCC1 (centres unmarked) | 9.29% |
| CN(C)CCN(C(=O)CN1C(=O)c2ccccc2C1=O)c1nc2cc3c(cc2s1)OCO3.Cl | 7.04% |
| CC(C)N(C)C1CCN(C(=O)Nc2ccc(Cl)c(Cl)c2)CC1 | -19.5% |
| CCOC(=O)c1cccc(N2C(=O)C3C(C2=O)C2C=CC3C23CC3)c1 (centres unmarked) | 8.16% |
| Cc1nc2cc(C(F)(F)F)ccc2n1C1CCN(Cc2nnnn2Cc2cccs2)CC1 | -2.78% |
| O=c1c2ccccc2nc(CSc2ncnc3nc[nH]c23)n1-c1cccc(C(F)(F)F)c1 | -2.15% |
| Cc1[nH]c2ccccc2c1C(=O)CN1CCCC1 | 7.66% |
| CSc1nnc(Cc2sc(-c3ccccc3)nc2-c2ccccc2)o1 | 12.1% |
| O=C(CSc1nnc(CNC(=O)c2ccccc2F)o1)Nc1cccc(C(F)(F)F)c1 | 16% |
| CC1C(=O)N2CCCc3cc(NC(=O)C(=O)NCc4ccccn4)cc1c32 (centres unmarked) | 8.33% |
| O=C(c1cccs1)N1CCCC(N2CCN(c3cccc(C(F)(F)F)c3)CC2)C1 (centres unmarked) | -8.83% |
| CNC(=O)C1=C(C)Nc2nc3ccccc3n2C1c1ccc(F)cc1 (centres unmarked) | 7.95% |
| O=C(c1ccncc1)N1CCCC(N2CCN(c3ccc(F)cc3)CC2)C1 (centres unmarked) | -19.9% |
| O=S1(=O)CCC(NC(=S)Nc2ccc3ccccc3c2)C1 (centres unmarked) | 11.6% |
| Cc1ccc2[nH]c3c(=O)n(CCN4CCOCC4)cnc3c2c1 | 6.2% |
| CC(CCc1ccccc1)N(C)CC(O)c1cccc([N+](=O)[O-])c1.Cl (centres unmarked) | -56.8% |
| CC1CCCC(C)N1CC(O)COc1ccc(Cl)cc1 (centres unmarked) | -57.6% |
| O=C(CN1CCCCCC1)Nc1ccc(Br)cn1 | 3.88% |
| Br.CCCn1c(=N)n(CC(=O)c2ccc(Cl)c(Cl)c2)c2ccccc21 | -17.7% |

| SMILES | hERG current change (%, negative = inhibition) at 1uM |
| --- | --- |
| Cl.OC(COc1ccc(Cl)cc1)CN1C2=NCCCN2c2ccccc21 (centres unmarked) | -82% |
| COc1ccc(C(=O)N2CCN=C2SCc2cccnc2)cc1OC | 9.25% |
| Cc1cc(C(=O)NC2CCCCC2)on1 | 10.2% |
| COc1ccccc1C(=O)N/C(=C\c1cn(C)c2ccccc12)C(=O)NCCCn1ccnc1 | 12.2% |
| CC(=O)c1c(C)[nH]c(C(=O)OCc2ccc(F)cc2Cl)c1C | 10.6% |
| Cc1cc(C(=O)NC2CC(C)(C)Cc3c2cnn3-c2cccc(F)c2)nn1C (centres unmarked) | 9.79% |
| CCOc1ccc(NC(=O)CN2CCN(Cc3c(F)cccc3F)CC2)cc1 | -50.7% |
| O=C(NC1CC2CCCC(C1)N2Cc1ccccc1)c1cccc(Cl)c1 (centres unmarked) | -12.1% |
| Cc1[nH]c(-c2ccc(F)cc2)cc1C(=O)N1CCN(c2ccccc2)CC1 | -29% |
| O=[N+]([O-])c1ccc(OCCCCCN2CCOCC2)cc1 | -24.9% |
| CCCc1nnc(SCC(=O)Nc2ccc(OC)cc2)n1N | 11.1% |
| O=C(/C=C/c1ccc(Cl)cc1)N1CCN(c2ccc([N+](=O)[O-])c(N3CCOCC3)c2)CC1 | -11.1% |
| O=[N+]([O-])c1ccccc1NC1CCN(Cc2ccccc2)CC1 | -26.7% |
| COCCNC(=S)Nc1ccc2nc(N3CCOCC3)cc(C)c2c1 | 14.9% |
| CCN(c1ccccc1)S(=O)(=O)c1cccc(C(=O)NCC2(N(C)C)CCCCC2)c1 | -11% |
| C=CC[n+]1c(/C=C2\C=Cc3cc(C)ccc3N2CC)ccc2ccccc21.[Br-] | -92.1% |
| Nc1nc(Cn2nnc(-c3ccccc3F)n2)nc(N2CCOCC2)n1 | -53.8% |
| CCOc1ccc(CN2CCN(Cc3ccon3)CC2CCO)cc1 (centres unmarked) | -33.5% |
| O=C(Cn1ncc2c1-c1ccccc1OC2)N1CCN(Cc2ccccc2)CC1 | -58% |
| CCOCCCn1c(SC(C(=O)Nc2cc(C)ccc2C)c2ccccc2)nnc1-c1ccc(Cl)cc1 (centres unmarked) | 13.5% |
| Cc1ccc(C(=O)N/C(=C/c2ccc(-c3cccc([N+](=O)[O-])c3)o2)C(=O)NCCCN(C)C)cc1 | -73.3% |
| C=CCn1c(O)c(C(C)=NCCN2CCCCC2)c(=O)[nH]c1=O | 8.8% |
